aSyn UTR act: Activators via SNCA 5'UTR binding, MLPCN. alpha-synuclein 5'UTR reporter, activators screen. activity score, % (tested at 7.5 µM), hits read low. actives 7.1% (n = 300,000). AID 1814; in the data active = activity score below about -60%
Starred values were filed as active, the others as inactive. Not all results are given here.

SMILES	aSyn UTR act
CCc1ccc(CN(C(=O)c2cc3ccccc3oc2=O)C2CCS(=O)(=O)C2)cc1 (stereo not given)	-143.8*
CC1(C)C(=O)Nc2ccccc2N1C(=O)Cn1ncc(Cl)c(Cl)c1=O	-167.1*
COc1cccc(/C=N/NC(=S)Nc2cccc(C(=O)O)c2)c1O	55.4
COc1cccc(Nc2nc3ccc(OC)cc3s2)c1	-168.2*
Cc1ccc(Nc2nc(N)nc(CSc3ncccn3)n2)cc1	-132.2*
COc1ncccc1-c1nnn(-c2ccc(Cl)nc2)n1	-74.0*
CCN1CC(O)=C(c2nc3ccccc3s2)C1=N	-69.7*
Cc1ccc(-c2cc(-c3ccc(F)cc3)nc(N)c2C#N)o1	62.7
Cc1cc2cc(NC(=O)c3ccco3)ccc2[nH]1	-141.2*
N=c1oc2ccccc2cc1-c1nc2ccccc2c(=O)[nH]1	-165.4*
O=C(CCCN1C(=O)/C(=C/c2ccc3c(c2)OCO3)SC1=S)Nc1cccc(C(=O)O)c1	72.9
CCN(CC)c1ccc(/C=N/N2CCOCC2)c(O)c1	-157.1*
COc1ccc2nc(NC(=O)CSc3cn[nH]n3)sc2c1	-67.6*
CCc1ccc2c(COC(=O)c3n[nH]c4ccccc34)cc(=O)oc2c1	-175.2*
COc1ccc2c(c1)C1=NN(/C(C)=C/C(C)=O)C(c3ccc(F)cc3)C1CC2 (stereo not given)	-78.1*
COc1ccc(-c2csc(/C(C#N)=C/Nc3cc4oc5ccccc5c4cc3OC)n2)cc1	43.4
CC(C)(C)c1nnc(NC(=O)COc2ccc3c(c2)OCO3)s1	-80.5*
O=C(Cn1nnc2ccccc2c1=O)NC1CCCCC1	-68.3*
O=C1C(Cl)=C(NCCCN2CCOCC2)C(=O)N1CCc1ccccc1	-125.9*
O=Cc1c(N2CCN(c3ccccc3)CC2)nc2ccccn2c1=O	-86.3*
COc1ccc(C(C#N)=C2C=CC(=NO)C=C2)cc1	-148.3*
CCN(CC)c1ccc(/C=N/NC(=O)c2cccc(S(=O)(=O)Nc3ccccc3OC)c2)c(O)c1	95.2
COc1ccccc1OCCNC(=O)c1ccc2c(c1)CCC2	-138.0*
CCn1nc(C)c(CNC(=O)Nc2ccc3c(c2)OCO3)c1C	-70.5*
O=C(Nc1ccccc1)Nc1ccc(Br)c(Cl)c1	-126.0*
SMILES	aSyn UTR act
Cc1nn(-c2ccccc2)c(C)c1C(=O)OCC(=O)N(C)C1CCS(=O)(=O)C1 (stereo not given)	-90.4*
Cc1ccccc1NC(=O)Nc1ccc2c(c1)OCO2	-129.0*
S=C(NCc1ccccn1)Nc1cccc(Cl)c1	-72.6*
Cc1cccc(NC(=O)c2ccc(-c3ccccc3[N+](=O)[O-])o2)c1	-85.4*
CCOC(=O)/C=C(\C)N1N=C(c2ccccc2)CC1c1ccccc1 (stereo not given)	-187.5*
CCCC(=O)Nc1nc2ccc(OC)cc2s1	-132.8*
Cc1ccccc1C(=O)N1CCN(c2ccc(NC(=O)c3ccc4c(c3)OCO4)cc2)CC1	47.7
Oc1cccc2c3c(oc12)CCCC3	51.6
O=C(COc1ccc(Cl)cc1)Nc1ccc(Cl)cn1	-125.3*
O=C(N/N=C/C(Br)=C\c1ccccc1)c1ccco1	-225.6*
CCOCCCNC(=O)c1cccc(OC2CCN(S(C)(=O)=O)CC2)c1	-150.5*
O=C(Nc1ccc(Cl)cc1)c1ccc2snnc2c1	-149.2*
N/C(=N\OC(=O)c1ccco1)c1cccnc1	-78.4*
Cc1nn(-c2ccccc2)c2sc(C(=O)NC3CC3)cc12	-99.5*
O=C1C(=C2SCCCS2)CC/C1=C\c1ccc(F)cc1	119.4
N/C(=N\OC(=O)COc1ccc(Cl)cc1Br)c1cccnc1	-157.1*
COC(=O)c1[nH]c2ccc(Br)cc2c1NC(=O)CN1CCN(C2CCCCC2)CC1	75.1
Cc1cc(C(=O)N/N=C/c2c[nH]c3ccccc23)c(C)o1	-81.0*
CC1CC1c1ccc(/C=C(\C#N)C(=O)Nc2ccc(Cl)cc2)o1 (stereo not given)	-327.9*
O=C1C(Cl)=C(N2CCOCC2)C(=O)N1CCc1ccccc1	-211.9*
O=C(Nc1ccc([N+](=O)[O-])cc1)C(Cc1ccccc1)N1C(=O)c2cccc3cccc(c23)C1=O (stereo not given)	55.9
CCOc1ccc(C(=O)CSCCC(=O)O)cc1	68.3
COC(=O)c1ccc(NC(=O)c2ccccc2SC)cc1	-66.8*
COc1ccc2c(c1OC)C(=O)N(c1cccc(C)c1)C2	-114.4*
Cc1ccccc1OCc1nc2ccccc2[nH]1	-138.1*
SMILES	aSyn UTR act
O=C(CSc1nnc(-c2cccnc2)o1)Nc1cccc(Cl)c1	-119.3*
CC(=O)c1ccc(NC(=O)c2cccc(S(=O)(=O)N3CCN(C)CC3)c2)cc1	-112.3*
CC(C)CNC(=S)NC(=O)c1ccccc1Cl	-93.2*
O=C(NCc1csc(-c2cccs2)n1)C1CCCCC1	-66.7*
NS(=O)(=O)c1ccc(NC(=O)Nc2ccc3c(c2)OCO3)cc1	-117.8*
Cc1cc(C)c2nc(NCc3ccccc3O)sc2c1	-117.5*
COc1ccc([C@H]2CC(=O)c3c(O)cc(O)cc3O2)cc1O	-92.7*
CCC1CCCCN1C(=O)CCCOc1ccccc1 (stereo not given)	-113.3*
O=C(CCNc1ccc(Cl)cc1)c1cccs1	-89.3*

From PubChem
